Experimental data published in publication PMC4336329 (PLoS ONE, 2015).
The whole screen tested about 310,000 compounds, of which about 14,000 (4.5%) showed an effect of 50% or more. The effect is printed as a negative number. What follows is part of a selection rich in strong results, with near analogues and random picks from the rest.

Molecular target: human ether-à-go-go-related gene (hERG) potassium channel (human, UniProt Q12809)
Experiment: primary screen, population patch clamp on CHO cells stably expressing hERG; higher = less effect of the substance
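Further: peak tail current of the secondary pulse compared with the same well before compound.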

Chain of human ether-à-go-go-related gene (hERG) potassium channel (Q12809 whole entry, looked up): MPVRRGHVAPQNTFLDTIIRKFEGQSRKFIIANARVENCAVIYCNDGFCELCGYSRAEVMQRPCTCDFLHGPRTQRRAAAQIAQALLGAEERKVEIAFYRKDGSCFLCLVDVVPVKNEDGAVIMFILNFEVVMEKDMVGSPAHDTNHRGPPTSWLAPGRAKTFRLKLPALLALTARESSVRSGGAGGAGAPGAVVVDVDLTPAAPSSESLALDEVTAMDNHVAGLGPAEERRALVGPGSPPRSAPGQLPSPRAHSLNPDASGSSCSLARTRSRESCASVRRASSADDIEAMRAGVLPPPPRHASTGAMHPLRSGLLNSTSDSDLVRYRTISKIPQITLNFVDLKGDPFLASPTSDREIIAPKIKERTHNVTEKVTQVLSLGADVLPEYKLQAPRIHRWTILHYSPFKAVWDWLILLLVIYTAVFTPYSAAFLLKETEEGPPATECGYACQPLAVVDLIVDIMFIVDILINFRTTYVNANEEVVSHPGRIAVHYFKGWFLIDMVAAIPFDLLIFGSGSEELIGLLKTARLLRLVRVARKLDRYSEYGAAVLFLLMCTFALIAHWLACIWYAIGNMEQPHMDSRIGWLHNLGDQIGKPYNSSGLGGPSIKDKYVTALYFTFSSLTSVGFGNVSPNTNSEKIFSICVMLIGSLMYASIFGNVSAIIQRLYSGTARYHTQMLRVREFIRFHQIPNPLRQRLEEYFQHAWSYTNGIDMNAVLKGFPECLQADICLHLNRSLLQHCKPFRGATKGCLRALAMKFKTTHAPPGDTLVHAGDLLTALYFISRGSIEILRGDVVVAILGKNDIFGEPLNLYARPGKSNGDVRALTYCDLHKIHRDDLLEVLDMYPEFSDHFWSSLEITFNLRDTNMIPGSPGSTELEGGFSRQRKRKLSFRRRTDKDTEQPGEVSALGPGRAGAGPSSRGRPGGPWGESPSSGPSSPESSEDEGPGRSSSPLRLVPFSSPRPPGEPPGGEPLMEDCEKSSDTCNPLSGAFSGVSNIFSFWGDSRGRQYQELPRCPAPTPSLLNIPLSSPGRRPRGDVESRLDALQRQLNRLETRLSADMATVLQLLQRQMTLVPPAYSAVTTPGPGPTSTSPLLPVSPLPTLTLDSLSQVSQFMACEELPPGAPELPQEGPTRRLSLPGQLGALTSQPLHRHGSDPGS

Compound	hERG current change (%, negative = inhibition) at 10uM
CCN(CC)CCN(C(=O)c1ccc2c(c1)OCCO2)c1nc2ccc(C)cc2s1.Cl	-71.2%
Cc1ccc2nc(N3CCN(CCO)CC3)nc(-c3ccccc3)c2c1	-54.4%
CCCS(=O)(=O)c1nc(S(=O)(=O)c2ccc(C)cc2)c(NCCCn2ccnc2)s1	-29.6%
Nn1c(SCc2c(F)cccc2F)nnc1-c1ccccn1	2.69%
CN(C)C1=NC[C@H](Cc2ccccc2)N1CCCCc1ccccc1	-71%
COc1ccc(C(CNC(=O)c2cccc(S(=O)(=O)N(C)c3ccccc3)c2)N2CCCC2)cc1 (stereo not drawn)	-60.2%
COc1ccc(N2C(=O)CC(NCCNc3ccc([N+](=O)[O-])cn3)C2=O)cc1 (stereo not drawn)	-34%
CC(=O)NNc1nc(-c2ccccc2)c2cc(Br)ccc2n1	5.01%
C/C=C(\C)CN1CCC(n2nccc2NC(=O)CCc2ccccc2)CC1	-28.9%
CCOc1cc(C(=O)CCC(=O)OCC(=O)Nc2ccc(C)c(S(=O)(=O)N(C)C)c2)ccc1O	-32.7%
Cc1ccc(OCc2nnc(SCC(=O)c3ccccc3)n2Cc2ccco2)cc1	-47.1%
COc1cccc(-c2cn(-c3cccc(C(F)(F)F)c3)c(=S)[nH]2)c1	20.4%
C=CCn1c(SCc2cccc(C#N)c2)nnc1-c1ccccc1O	-30.4%
Nc1c(C(=O)OC2CCCCC2)c2nc3ccccc3nc2n1CC1CCCO1 (stereo not drawn)	-63.7%
O=C(Nc1ncc(C(F)(F)F)cc1Cl)c1ccc(S(=O)(=O)N2CCOCC2)cc1	-13.4%
Cc1cc(NC(=O)c2sc(Nc3ccc(F)cc3)nc2N)no1	20%
CSc1cccc(N2CC(C(=O)NCCN3C(=O)S/C(=C\c4cccnc4)C3=O)CC2=O)c1 (stereo not drawn)	-68.3%
CCOC(=O)C1(Cc2cccc(F)c2)CCN(Cc2c(C)nn(CC)c2C)CC1	-41.4%
CCCCNC(=O)c1cn(CC)c2ccc(S(=O)(=O)N3CCCCCC3)cc2c1=O	7.01%
CC(C)CN(C(=O)COC(=O)c1cnccn1)c1c(N)n(Cc2ccccc2)c(=O)[nH]c1=O	16.4%
CC(=O)n1cc([C@H]2C=C(C(=O)N3CCN(Cc4ccccc4)CC3)O[C@@H](OCCCCO)C2)c2ccccc21	-42.5%
COC(=O)c1sccc1NC(=O)CN1CCN(c2ccc(F)cc2)CC1	6.89%
Cc1cc2cc3c(cc2nc1SCC(=O)N1CCN(C(=O)c2ccco2)CC1)OCO3	-35.3%

Compound	hERG current change (%, negative = inhibition) at 10uM
COc1ccc2nc(NC(=O)C3COc4ccccc4O3)sc2c1 (stereo not drawn)	0.282%
CCOC(=O)C1(CC2CC2)CCN(Cc2cn[nH]c2-c2cccc(F)c2)CC1	-91.6%
CCCOc1ccc(C(O)(CCN2CCCCC2)c2ccccc2OC)cc1.Cl (stereo not drawn)	-29.9%
O=C(CCCN1C(=O)CCC1=O)Nc1ccc(Cl)c(C(F)(F)F)c1	-18.8%
CCOC(=O)C(Sc1nnc(-c2ccncc2)o1)C(C)=O (stereo not drawn)	27.7%
Cc1nn(C)cc1CNC(=O)C1C2CCC(O2)C1C(=O)O (stereo not drawn)	23.7%
O=C(NCc1ccccn1)/C(=C/c1ccco1)NC(=O)c1ccccc1	-10%
O=C(NC1CC2CCC(C1)N2Cc1ccccc1)c1ccccc1Cl (stereo not drawn)	-40.6%
CC(C)c1ccc(N(CC(=O)NCC2CCCO2)C(=O)Cn2nnc(-c3cccs3)n2)cc1 (stereo not drawn)	-42.5%
O=C(NCCCn1ccnc1)c1ccc(-c2ccccc2)cc1	-21.6%
Cc1ccc(S(=O)(=O)NCCCCCC(=O)NC(C)(C)CO)cc1	13.7%
COc1ccc2sc(N(CCN(C)C)C(=O)c3ccc4ccccc4c3)nc2c1.Cl	-0.0157%
CCOC(=O)CC(NC(=O)c1cc2cc(Cl)cc(Cl)c2oc1=O)c1cccc([N+](=O)[O-])c1 (stereo not drawn)	-66.8%
Cc1ccc(-n2nc3c(=O)n(C(C)C(=O)NCc4ccco4)nc(C)c3c2C)cc1 (stereo not drawn)	-41.3%
CCOc1ccc2nc(C)cc(C(=O)O)c2c1	-2.09%
COC(=O)c1cccnc1-n1c(=O)c2cccnc2n(Cc2ccc(Cl)cc2)c1=O	-26.6%
Cc1cc(=O)oc2c3c(cc(OCC(=O)NCC(=O)O)c12)OC(C)(C)CC3	19%
O=C(c1ccc(NC2=NC3CS(=O)(=O)CC3S2)cc1)N1CCN(c2ccccc2)CC1 (stereo not drawn)	20.7%
c1ccc(CCc2nn3c(-c4ccncc4)nnc3s2)cc1	-53.9%
O=C(CN1CCOCC1)Nc1ccccc1F	0.862%
Cl.O=C(COc1ccc(Br)cc1)OCCN1CCCCC1	11.8%
Cc1ccc(C#CC[N+]2(C)CCCCC2)cc1.[Br-]	14%
OCCCNc1nnc(-c2ccccc2)c2ccccc12	2.95%

Compound	hERG current change (%, negative = inhibition) at 10uM
CC(=O)Nc1ccc(NS(=O)(=O)c2ccccc2)cc1	17.1%
O=C(NCCC1CCCCN1S(=O)(=O)c1ccc(F)cc1)C(=O)NCc1ccccn1 (stereo not drawn)	-11.9%
CC(C)=N/N=C(\c1cccc([N+](=O)[O-])c1)C12CN3CN(CN(C3)C1)C2	7.66%
O=[N+]([O-])c1cccc(S(=O)(=O)Nc2ccc(S(=O)(=O)NCC3CCCO3)cc2)c1 (stereo not drawn)	-0.96%
COc1ccc(N2CCN(CCCNC(=O)C3CCCN(S(=O)(=O)c4c(C)n[nH]c4C)C3)CC2)cc1 (stereo not drawn)	8.03%
COc1cc(/C=C2\SC(=S)N(CCC(=O)Nc3ccc(O)cc3)C2=O)cc(OC)c1OC	11.9%
CCn1nc(NS(=O)(=O)c2ccccc2)c2cc3cc(C)ccc3nc21	3.38%
CN(C)c1ccc(NC(=O)Nc2csc3ccccc23)cc1	18.4%
COc1ccc(Cl)cc1NC(=O)CCCNC(=O)c1ccc(Cl)cc1	-4.84%
CCCCn1c(NC(=O)c2ccc(Br)o2)c(S(=O)(=O)c2ccccc2)c2nc3ccccc3nc21	-0.885%
Cc1ccc(NC(=O)CC2SC(=NCC3CCCO3)NC2=O)cc1Cl (stereo not drawn)	-3.57%
Cc1nc(Nc2nc3ccccc3o2)nc(C)c1C	10.3%
COc1ccc(-c2n[nH]c3c2CN(C(=O)c2ccc(OC)c(OC)c2)CC3)cc1	-15.5%
COc1cccc(NC(=O)CN(C)C(=O)/C=C/c2cn(Cc3ccccc3)nc2-c2cccnc2)c1	-59.4%
CC(C)C[C@@H](C(=O)NC1CC1)N1C(=O)N2CCc3c([nH]c4ccccc34)[C@@]2(C)C1=O	-15%
COc1ccccc1-n1c(=O)[nH]c2c(C(N)=O)nc(CC(C)C)nc21	5.01%
Cc1[nH]c2ccccc2c1C(=O)CN1CC=C(c2ccccc2)CC1	-52.4%
CCC(C(=O)Nc1cc(C)cc(C)n1)c1ccccc1 (stereo not drawn)	-23.6%
CCN(CC)CCN1C(=O)Cn2c(C)c(C)c3cccc1c32.Cl	-52.4%
CN1C(=O)c2ccc(C(=O)Nc3ccc(Br)cn3)cc2C1=O	7.17%
C=C(C)C(C)(C#CCN1CCCC1)OC(C)=O (stereo not drawn)	-6.48%
COc1ccc(NC(=O)COC(=O)C2CC(=O)N(Cc3ccc(C)cc3)C2)cc1 (stereo not drawn)	-12.7%
O=C(O)c1ccc(Oc2ccc(C(F)(F)F)cn2)cc1	17.5%

Compound	hERG current change (%, negative = inhibition) at 10uM
COc1ccc(NC(=O)c2cc(-c3ccccn3)nc3ccccc23)cc1S(=O)(=O)N(C)C	-16.6%
CCCn1c(SCCC(=O)O)nc2ccccc21	8.62%
COc1cccc(CN2CCN(Cc3ccon3)CC2CCO)c1 (stereo not drawn)	0.227%
COc1ccc(C2=Nc3cccc4cccc(c34)N2)cc1	9.66%
CCCCc1nc2ccccc2c(N)c1CCC.O=C(O)c1cc([N+](=O)[O-])ccc1Cl	-66.4%
Cc1ccc(O)c(-c2cc(-c3cccc(F)c3)n[nH]2)c1	23.6%
O=C(c1cc2cc([N+](=O)[O-])ccc2oc1=O)N1CCN(c2ncccn2)CC1	-0.285%
CCOC(=O)N1CCN(C(=O)CCC2CCCC2)CC1	9.89%
CC1CCN(CCOCCSc2ccc(Cl)cc2)CC1.O=C(O)C(=O)O	-72.1%
Cc1ccc(Cn2c(=N)c(S(=O)(=O)c3ccc(Br)cc3)cc3c(=O)n4ccccc4nc32)cc1	-6.27%
COc1ccc(OCCN2CCN(C(=O)c3ccc(OC(F)F)c(OC)c3)CC2)cc1	-72.6%
COc1ccc(NC(=O)C2CCCN(CCCc3ccccc3)C2)cc1OCC(C)C.O=C(O)/C=C/C(=O)O (stereo not drawn)	-52.1%
COc1cccc(C(=O)Nc2cccc(NC(=O)c3ccccc3Cl)c2)c1	-52%
COc1ccc(-n2c(SCC(=O)Nc3ccccc3)nc3c(c2=O)SCC3)cc1	-18.7%
COc1cccc2sc(=NC(=O)CS(=O)(=O)c3ccc(Cl)cc3)n(C)c12	-60.8%
Cc1nc(C(C)NC(=O)CCc2nnc(-c3ccsc3)o2)cs1 (stereo not drawn)	15.8%
Cc1ccc2nc(N(CCN(C)C)C(=O)c3ccc4c(c3)OCCO4)sc2c1.Cl	-44.6%
COc1ccc(/C=N/n2c(=O)[nH]c3c([nH]c4ccc(Br)cc43)c2=O)cc1CN1CCOCC1	5.45%
Cc1cccc(NC(=O)NCCN2CCN(c3ccccc3)CC2)c1C	-9.69%
CCc1nc(CN2CCN(c3cc(C(F)(F)F)ccn3)CC2)c(C)[nH]1	-45.2%
CN(C)CCCNc1c2ccccc2nc2ccccc12	-28.8%
